Source: PubChem BioAssay (NMMLSC)
Hits are enriched below; roughly 2.9% of the tested compounds scored in any of these assays.
GRK2 inh – inhibitors of human GRK2 displacing RNA aptamer; bead flow cytometry, FAM-aptamer displacement from GRK2; inhibition of aptamer binding, % at 10 µM; hit rate 0.59% among 330,000; AID 488847;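 active = inhibition of aptamer binding above 40%, roughly 3 SD of noise, on plates passing a quality check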;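 note: median bead fluorescence of bound FAM aptamer so fluorescent compounds give negative values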
MEKK2 WT-MEK5 – raises or lowers MEK5 binding to wildtype human MEKK2 PB1 domain | Q9Y2U5 | bead flow cytometry, Alexa488-MEK5 binding to MEKK2 WT; actives lie on both sides | binding response (% of control), % at 10 µM | hit rate 1.1% among 290,000; in the data active = binding response below about 67% or above about 130%
MEKK3 PB1 HTS – MEKK3-MEK5 PB1 interaction, increase or decrease; Q99759; bead-based flow cytometry, Alexa488-MEK5 binding to MEKK3; actives lie on both sides; 0 = blocked by unlabeled MEK5, 100 = vehicle; binding response (% of control), % at 10 µM; hit rate 1.4% among 290,000; AID 1529;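 active = binding response more than 3 SD above or below the average of its plate-row segment, actives on both sides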;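 note: Alexa488 bead fluorescence after subtracting the streptavidin-only scavenger bead signal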
Target sequence (Q99759 whole entry, looked up): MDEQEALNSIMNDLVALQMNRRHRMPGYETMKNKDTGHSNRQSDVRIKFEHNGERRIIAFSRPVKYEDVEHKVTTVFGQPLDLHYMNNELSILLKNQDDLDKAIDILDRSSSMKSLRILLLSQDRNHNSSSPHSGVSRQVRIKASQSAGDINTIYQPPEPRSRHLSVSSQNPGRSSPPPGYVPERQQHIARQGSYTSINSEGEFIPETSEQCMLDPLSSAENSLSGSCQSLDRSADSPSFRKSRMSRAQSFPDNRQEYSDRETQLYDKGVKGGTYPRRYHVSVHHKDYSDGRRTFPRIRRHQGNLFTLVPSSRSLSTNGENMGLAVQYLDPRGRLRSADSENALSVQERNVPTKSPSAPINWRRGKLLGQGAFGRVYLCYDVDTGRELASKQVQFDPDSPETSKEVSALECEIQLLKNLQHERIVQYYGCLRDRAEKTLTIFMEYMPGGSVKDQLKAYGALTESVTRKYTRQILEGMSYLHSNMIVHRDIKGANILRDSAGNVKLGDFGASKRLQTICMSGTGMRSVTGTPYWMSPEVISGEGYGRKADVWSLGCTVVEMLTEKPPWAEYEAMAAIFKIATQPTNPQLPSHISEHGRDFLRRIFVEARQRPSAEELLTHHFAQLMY
MEKK2 mut-MEK5 – signal of MEK5 binding to mutant human MEKK2 PB1 domain. bead flow cytometry, Alexa488-MEK5 binding to MEKK2 mutant. percent response, % at 10 µM. hit rate 0.35% among 290,000. AID 1530; in the data active = percent response above about 24%, passing the limit was not always enough
B2AR ag – agonists of human beta-2 adrenergic receptor inducing internalization; P07550; Am2.2-beta2AR cells, FAP receptor internalization, flow cytometry; response, % (concentration not given with the values); hit rate 0.43% among 340,000;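 active = response above a set limit, near 3 SD of response in nonfluorescent compounds, cut at about 42% in these data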
MEKK2wt confirm – raises or lowers MEK5 binding to wildtype human MEKK2, retest; shares compounds with MEKK3 PB1 HTS; bead flow cytometry, Alexa488-MEK5 binding to MEKK2 WT; actives lie on both sides; binding response (% of control), % at 10 µM; hit rate 2.4% among 5,900; AID 1892; in the data active = binding response below about 16% or above about 210%; inactive = in between
MEKK2mut confirm – signal of MEK5 binding to mutant human MEKK2, retest | shares compounds with MEKK3 PB1 HTS | bead flow cytometry, Alexa488-MEK5 binding to MEKK2 mutant | percent response, % at 10 µM | hit rate 2% among 5,900; in the data active = percent response mostly above about 71%, no sharp cut-off; inactive = mostly below about 38%;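 note: higher means compound restores mutant binding toward wildtype level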
MEKK3 confirm – confirmation of inhibitors of MEK5 binding to human MEKK3; shares compounds with MEKK3 PB1 HTS; bead flow cytometry, Alexa488-MEK5 binding to MEKK3; hits give low values; binding response (% of control), % at 10 µM; hit rate 1.8% among 5,900; AID 1894;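 active = binding response below 72% of control, or above a set upper limit, though filed actives all read lower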;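 note: 100% = DMSO only wells and 0% = binding blocked by excess unlabeled MEK5; lower values mean stronger disruption of MEK5 binding to MEKK3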
* = called active by the depositor; / = not tested or not shown; [ ] = remark or other dose.

SMILES	GRK2 inh	MEKK2 WT-MEK5	MEKK3 PB1 HTS	MEKK2 mut-MEK5	B2AR ag	MEKK2wt confirm	MEKK2mut confirm	MEKK3 confirm
Cc1ccc(-n2c(O)c(C=NCc3ccccn3)c3ccccc3c2=O)cc1	3.0	106.0	129.0*	0.0	-22.9	92.0	-9.0	94.0
Cc1ccc(-c2cc3nc(-c4ccc(Br)cc4)cc(N)n3n2)cc1	1.0	121.0	134.0*	2.0	5.0	100.0	1.0	102.0
COCC(=O)OCC(=O)Nc1ccc(Cl)cc1[N+](=O)[O-]	0.0	44.0*[inhibitor]	32.0*[inhibitor]	-19.0	-3.9	99.0	-2.0	101.0
CC(NC(=O)c1cccc(S(=O)(=O)N2CCN(Cc3ccccc3)CC2)c1)c1ccccc1Cl (configuration not stated)	/	/	/	/	-3.0	/	/	/
CCN(CC)CCNC(=O)c1ccc(NC(=O)c2cn(-c3ccccc3)nc2-c2cccs2)cc1	2.0	212.0*	107.0	49.0	20.3	212.0*	53.0	108.0
CCc1ccc2c(CN3CCN(S(=O)(=O)c4cccs4)CC3)cc(=O)oc2c1	7.0	100.0	135.0*	1.0	4.8	92.0	-8.0	98.0
O=S(=O)(Nc1ccc(S(=O)(=O)N2CCCC2)cc1)c1ccccc1Br	2.0	/	/	/	-2.7	/	/	/
O=C(O)CN1CCN(Cc2ccc(Cl)cc2)C1=O	0.0	97.0	96.0	-3.0	-5.4	/	/	/
Cc1ccc(C2=NNC(=O)C(c3c[nH]c4ccccc34)C2)cc1 (configuration not stated)	4.0	116.0	128.0*	-1.0	-3.9	106.0	2.0	102.0
COc1cc(/C=C2\SC(=O)N(CCN)C2=O)ccc1OS(=O)(=O)c1cc(C)ccc1C	/	178.0*	97.0	14.0	23.3	191.0	54.0	110.0
O=C(NCc1ccc(N2CCCC2=O)cc1)c1cc(COc2c(F)cccc2F)on1	3.0	102.0	97.0	2.0	-7.7	/	/	/
COc1ccc(S(=O)(=O)N(C)CC(=O)Nc2ccccc2SC)cc1	1.0	101.0	97.0	-2.0	-5.0	/	/	/
Cc1c(C)[n+](=O)c(-c2ccc(Br)cc2)c(C)n1[O-]	1.0	47.0*[inhibitor]	50.0*[inhibitor]	-7.0	-1.9	94.0	-9.0	98.0
CNS(=O)(=O)c1ccc(NCC2COc3ccccc3O2)c([N+](=O)[O-])c1 (configuration not stated)	0.0	103.0	133.0*	-1.0	2.2	102.0	0.0	101.0
COc1cc2c(C(=O)NCCCOC(C)C)cn(CC(C)C)c(=O)c2cc1OC	1.0	87.0	81.0*[inhibitor]	-3.0	-9.7	99.0	2.0	103.0
COC(=O)CN(C#N)c1nc(C)cc(C)n1	1.0	112.0	133.0*	1.0	14.2	102.0	-1.0	102.0
CCOC(=O)c1sc2nc(C(C)C)c3c(c2c1N)CC(C)(C)OC3	1.0	104.0	101.0	6.0	17.1	/	/	/
CCc1ccc(C)[n+](CC(=O)c2cccs2)c1	2.0	108.0	105.0	8.0	0.3	/	/	/
O=C(NC1CCCCC1)c1cccnc1Sc1ccccc1Cl	0.0	96.0	98.0	0.0	1.2	/	/	/
CCN(CC)CCn1c(SCC(=O)Nc2ccc(F)cc2)nc2c(sc3ccccc32)c1=O	0.0	128.0	103.0	14.0	/	/	/	/
COc1ccc(C=NNC(=O)c2cc(C)oc2C)cc1O	0.0	/	/	/	-1.5	/	/	/
Cc1ccc(C)c(C(=O)CCC(=O)Nc2ccc(F)cc2)c1	0.0	112.0	106.0	7.0	-9.4	/	/	/
Cc1cc(N2CCOCC2)n2nc(C)c(-c3ccccc3)c2n1	2.0	96.0	94.0	0.0	-6.0	/	/	/
O=C([C@@H]1CC=C[C@@H]2CCN(C3CC3)C(=O)[C@@H]21)N1CCN(c2ccccc2)CC1	1.0	91.0	80.0*[inhibitor]	-3.0	-3.9	103.0	16.0	103.0
O=C(Nc1cccc(NS(=O)(=O)c2ccc(S(=O)(=O)NC3CC3)cc2)c1)c1ccccn1	0.0	114.0	124.0*	5.0	-11.2	101.0	1.0	108.0
SMILES	GRK2 inh	MEKK2 WT-MEK5	MEKK3 PB1 HTS	MEKK2 mut-MEK5	B2AR ag	MEKK2wt confirm	MEKK2mut confirm	MEKK3 confirm
CN1CCN(CCC(=O)Nc2ccc(C3CCCC3)cc2)CC1	0.0	142.0*	92.0	26.0	-4.3	110.0	5.0	107.0
Cc1nn(Cc2ccccc2)c(Cl)c1C(=O)OCC(=O)NC(=O)NC12CC3CC(CC(C3)C1)C2	1.0	106.0	145.0*	1.0	4.7	98.0	-7.0	101.0
Cc1ccc2cc(C#N)c(SCC(=O)N3CCCC3)nc2c1	0.0	43.0*[inhibitor]	45.0*[inhibitor]	-11.0	-15.5	94.0	-8.0	95.0
Cn1c(SCc2ccccc2C#N)nc2ccccc2c1=O	0.0	94.0	100.0	-7.0	7.2	/	/	/
Cc1nc(Nc2cnc(/C=C/c3cc(C(=O)Nc4cccc(C(F)(F)F)c4)ccc3C)cn2)cc(N2CCNCC2)n1	0.0	136.0	47.0*[inhibitor]	10.0	/	128.0	15.0	43.0*
Cc1ccc(S(=O)(=O)c2c(N)n(-c3ccccc3)c3nc4ccccc4nc23)cc1	1.0	102.0	136.0*	0.0	1.8	94.0	2.0	92.0
COc1cc(/C=C/C(=O)OCC(=O)Nc2cc(C(F)(F)F)ccc2N2CCOCC2)ccc1O	1.0	104.0	152.0*	0.0	-1.0	105.0	-1.0	104.0
CCN(CC)CCNC(=S)NC(=O)c1cn(-c2ccccc2)nc1-c1ccc(OC)cc1	0.0	148.0*	107.0	28.0	1.1	138.0	21.0	109.0
CCNC(=S)NCc1ccc(F)cc1	1.0	109.0	134.0*	-1.0	-7.7	102.0	-2.0	98.0
CC(C)(C)NC(=O)CSc1ncnc2c1cnn2-c1ccccc1	7.0	98.0	97.0	2.0	9.0	/	/	/
O=C(CNC(=O)c1ccc(Cl)cc1Cl)NCC1CCCO1 (configuration not stated)	2.0	96.0	101.0	-3.0	-3.2	/	/	/
OC(COCc1ccccc1)CN1CCN(Cc2ccc3c(c2)OCO3)CC1 (configuration not stated)	2.0	101.0	92.0	2.0	-4.8	/	/	/
N#C/C(=N\Nc1ccc(Cl)c(Cl)c1)C(=O)C1CC1	0.0	45.0*[inhibitor]	45.0*[inhibitor]	-8.0	16.4	94.0	-2.0	99.0
CCC(C)NC(=O)c1cc2c(=O)n(CC)c3ccccc3c2s1 (configuration not stated)	6.0	105.0	103.0	1.0	3.4	/	/	/
COc1ccc(OCCOc2ccc(/C=C3\C(=N)N4N=C(C)SC4=NC3=O)cc2)cc1	0.0	/	/	/	-0.2	/	/	/
O=C(NCCN1CCCCC1)c1ccco1	0.0	116.0	129.0*	5.0	-6.6	101.0	0.0	100.0
COc1ccc(CN2CCN(Cc3c[nH]c4ccccc34)CC2)cc1	0.0	114.0	106.0	12.0	3.6	/	/	/
